Bioassay records (PubChem BioAssay)
FLuc modulator: qHTS profiling assay for firefly luciferase inhibitor/activator using purifed enzyme and Km concentrations of substrates (counterscreen for miR-21 project); purified FLuc, Km substrates, luminescence inhibition; Luciferin 4-monooxygenase (Photinus pyralis), P08659; 6.9% of 360,000 active; Potency, µM (series often up to 57.5 µM), for inactives: at the top dose activity change, negative = inhibition, usual class: inhibitors;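 also: plate controls were vehicle for no effect and reference inhibitor for full effect; nearly all actives have a fitted effect of over 55% in size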
Target sequence (P08659 whole entry, looked up): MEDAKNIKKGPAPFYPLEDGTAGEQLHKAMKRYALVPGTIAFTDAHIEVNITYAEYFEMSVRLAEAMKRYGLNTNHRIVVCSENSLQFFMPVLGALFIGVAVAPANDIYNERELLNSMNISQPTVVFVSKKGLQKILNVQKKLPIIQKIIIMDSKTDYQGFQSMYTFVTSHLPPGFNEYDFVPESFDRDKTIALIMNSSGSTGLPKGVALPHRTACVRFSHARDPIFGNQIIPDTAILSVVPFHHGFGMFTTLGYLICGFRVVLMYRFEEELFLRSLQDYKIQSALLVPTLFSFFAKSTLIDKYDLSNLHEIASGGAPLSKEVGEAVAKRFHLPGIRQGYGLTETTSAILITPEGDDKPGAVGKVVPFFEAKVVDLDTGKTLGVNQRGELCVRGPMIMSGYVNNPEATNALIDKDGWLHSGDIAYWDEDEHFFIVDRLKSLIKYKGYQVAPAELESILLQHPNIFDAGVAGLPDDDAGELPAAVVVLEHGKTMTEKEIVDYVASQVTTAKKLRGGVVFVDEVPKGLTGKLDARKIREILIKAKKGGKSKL
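Purified P. pyralis luciferase (10nM final) with 10uM D-luciferin and 10uM ATP (Km levels) in 50mM Tris acetate pH 7.5, 10mM Mg acetate, 0.01% Tween-20, 0.05% BSA; qHTS 6-point titration, ~60 µM downward; luminescence read.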
ELG1 repair inh: qHTS screen for small molecules that inhibit ELG1-dependent DNA repair in human embryonic kidney (HEK293T) cells expressing luciferase-tagged ELG1; HEK293T ELG1-luciferase reporter, luminescence, 16 h; DNA damage induced by 5-fluorouridine; Potency, µM (top dose mostly 46.1 µM), inactives show at the top dose activity change, negative = inhibition, hits mostly inhibitors; 2.3% of 330,000 active; AID 504467, 2011; also: % is scaled to controls: 0 for no effect and ±100 for the full control effect; nearly all actives have a fitted effect of over 55% in size
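Quantitative HTS, concentration-response format. 2,000 cells/well co-treated with 5-fluorouridine and compound, 16 hr in 5% CO2 at 37 °C; ONE-Glo luminescence read after 30 min.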
SMN2 splice up: qHTS Assay for Enhancers of SMN2 Splice Variant Expression; 2.8% of 210,000 active; Potency, µM (titrated, usually from 46.1 µM), for the others: at the highest dose activity change, positive = activation, most hits filed as activators; HEK293 SMN2-luciferase splicing reporter, luminescence, 30-36 h; also: % of control where 0% means no effect; nearly all actives have a fitted effect of over 55% in size
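HEK293 cells carry an SMN2 minigene-luciferase reporter in which exon 7 inclusion puts luciferase in frame. Cells were seeded at 2000 cells/well, attached for 10-12 hours, then exposed to compounds for 30-36 hours at 37C before ONE-Glo luminescence.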
NPC1 promoter act: qHTS Assay for NPC1 Promoter Activators. 2.4% of 320,000 active. AID 485313, 2010. Huh7 NPC1 promoter luciferase reporter, 24 h. Potency, µM (series often up to 9.22 µM), for the others: top-dose activation, hits mostly activators; also: % of control where 0% means no effect; nearly all actives have a fitted effect of over 60% in size
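Stably transfected Huh7 (NPC1 promoter→luciferase), 1500 cells/well in Opti-MEM + 10% FBS, 2 h settle, then compound 24 h at 37 °C. Luminescence after 10 min with Amplite reagent.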
Rab9 prom act: qHTS Assay for Rab9 Promoter Activators. Huh7 Rab9 promoter-luciferase reporter, luminescence, 24 h. Potency, µM (top dose mostly 9.22 µM), for inactives: top-dose activation, negative = inhibition, usual class: activators. 2.8% of 320,000 active; also: % of control where 0% means no effect; nearly all actives have a fitted effect of over 60% in size
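Luciferase signal after 10 min detection reagent at ambient indicates Rab9 promoter upregulation; stably transfected Huh7 cells were treated 24 h with compound in DMSO at 37 °C, 5% CO2.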
ELG1 genotox: qHTS screen for small molecules that induce genotoxicity in human embryonic kidney (HEK293T) cells expressing luciferase-tagged ELG1; HEK293T ELG1-luciferase reporter, luminescence, 16 h; 1.3% of 330,000 active; Potency, µM (doses to about 46 µM), for inactives: top-dose activity change, positive = activation, hits mostly activators; also: % of control where 0% means no effect; nearly all actives have a fitted effect of over 60% in size
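Screening used a luciferase reporter fused to human ELG1 in HEK293T cells. Luminescence was read on a CCD plate imager after 16 hr exposure and 30 min ONE-Glo incubation.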
Numbers without * were called inactive; ? = inconclusive; . = no result given. This is a sample that favours compounds with a hit; in the whole collection about 9.3% have one here. Calls follow the shape of the dose curve; as a rule, active = well fitted curve in the direction sought with a large enough effect; inconclusive = small, poorly fitted or top-dose-only effect, or another doubt; inactive = no such curve, though single readings can be large; an effect the other way counts as inactive or inconclusive. Potency is read from the fitted curve at half-maximal effect.

SMILES	FLuc modulator	ELG1 repair inh	SMN2 splice up	NPC1 promoter act	Rab9 prom act	ELG1 genotox
CCOc1ccc(NC(=O)CN2C(=O)NC(C)(c3ccc(OC(F)F)cc3)C2=O)cc1 (stereo unspecified)	0.2%	?	.	-5.6%	0.2%	-7.2%
COc1cc(Nc2nnc(C)s2)c(Cl)cc1Cl	-5.1%	-23.3%	-20.5%	-5.1%	0.1%	-3.2%
Clc1ccc(-n2nnc(-c3cccnc3Cl)n2)cc1Cl	1.35µM*	?	.	1µM*	1.12µM*	10.3µM*
CC(=O)n1c2ccccc2c2c1c1ccccc1n2C	-1.8%	0.9%	11.3%	25.9%	5.8%	1.0%
CCOc1cc(C#N)c(NC(=O)c2cccc(S(=O)(=O)N3CCOCC3)c2)cc1OCC	-7.3%	.	-19.8%	.	.	.
COc1ccccc1NC(=O)/C=C/c1ccc2c(c1)OCO2	6.75µM*	?	11.2µM*	27.8%	?	13.0%
Cc1cc(=O)n2[nH]c(-c3cccnc3)nc2n1	16.9µM*	6.6%	-24.3%	-3.9%	1.2%	1.0%
Cn1c(=O)c2c(nc(NCc3ccccc3)n2CCCc2ccccc2)n(C)c1=O	0.1%	?	10.0%	0.7%	-8.9%	-7.9%
S=C(NC1CCCCC1)c1ccc2c(c1)OCO2	8.49µM*	?	18.8%	24.2%	24.9%	11.5%
O=C(CC(=O)c1ccccc1)Nc1ccccn1	10.7µM*	?	.	2.51µM*	1.78µM*	14.6µM*
COCCCNC(=O)c1c(NC(=O)Cc2coc3cc(C)cc(C)c23)sc2c1CCCC2	-5.8%	.	15.4%	.	.	.
Cc1cccc(NC(=O)C2CCN(S(=O)(=O)c3ccc4c(c3)CCCN4C(=O)C3CCC3)CC2)c1	-6.6%	.	.	.	.	.
COc1ccc(NC(=O)/C(Cl)=C(/Cl)S(=O)Cc2ccccc2)cn1 (stereo unspecified)	-15.4%	8.2µM*	-107.0%	-29.3%	-40.5%	-35.4%
COc1ccccc1-c1cc(C(=O)N2CCCC2)no1	7.57µM*	?	.	2.51µM*	2µM*	2.91µM*
Cc1ccc(C(=O)Nc2ccc(S(=O)(=O)Nc3onc(C)c3C)cc2)cc1	12µM*	.	-2.5%	.	.	.
COc1cccc(-c2nn(-c3ccccc3)cc2C(=O)OCC(=O)Nc2ncc(Cl)cc2Cl)c1	?	20.6µM*	.	0.0%	-1.4%	-1.3%
CC(=O)N1CCc2c(sc3c2c(=O)n(CCc2ccccc2)c(=O)n3Cc2cccc(C)c2)C1	5.6%	.	-1.5%	.	.	.
CCN(CC)CCOC(=O)c1ccc(NC(=O)c2cn(-c3ccccc3)nc2-c2cccs2)cc1	6.01µM*	?	-99.6%	8.7%	18.7%	?
COc1ccc(Cl)cc1Nc1nc(N)c2ccccc2n1	16.9µM*	?	.	?	20.5%	3.9%
C=CCn1c(-c2cccs2)nc2ccccc21	?	26.4%	7.0%	6.2%	11.4%	13.1%
CC1CC(C)CN(S(=O)(=O)c2ccc3c(c2)CCN3C(=O)C2CC2)C1 (stereo unspecified)	0.4%	-24.2%	.	-0.3%	-2.3%	-6.7%
COc1ccc(CCNC(=O)c2ccc3c(c2)OCCO3)cc1	9.53µM*	?	?	?	3.16µM*	?
Cc1ccc(S(=O)(=O)Nc2cccc(-c3ccc(N4CCCCC4)nn3)c2)s1	1.07µM*	.	.	.	.	.
CC(C)(C)NC(=O)c1cnn(-c2ccccc2)c1C1CCN(C(=O)OC(C)(C)C)CC1	-0.6%	.	.	.	.	.
CC1=NN(c2cccc(C(=O)O)c2)C(=O)/C1=C\C=C\c1ccco1	2.69µM*	?	29.6%	9.6%	12.7%	?
